PubChem BioAssay (NCATS)
Results filed as inconclusive are left out.

Assay: qHTS for identification of novel therapeutic agents for treatment of microphthalmiaassociated transcription factor (MiT) renal cell carcinoma (RCC) (AID 1963991)
Settings: TFE3-RCC viability, CellTiter-Glo, 48 h; measured here: UOK124 Z-AUC; stronger effect = lower value
Summary of the method: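 Curves over 11 concentrations were fitted to CellTiter-Glo luminescence, scaled between empty wells (0%) and DMSO (100%) viability. Cells were UOK109, UOK124 and UOK145 TFE3-fusion RCC lines at 500/well, exposed 48 hours at 37 C.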

Row | Compound | z-score
1 | CCOC(=O)[C@@H](N)CCC(=O)N[C@@H](CSCc1ccccc1)C(=O)N[C@@H](C(=O)OCC)c1ccccc1 | 0.492
2 | CN1C(=O)C[C@H](C(=O)N[C@@H](Cc2cnc[nH]2)C(=O)N2CCC[C@@H]2C(N)=O)NC1=O | 0.308
3 | Cc1ccc(C(=O)N(CCCN)[C@@H](c2oc3cc(Cl)ccc3c(=O)c2Cc2ccccc2)C(C)C)cc1 | -1.71
4 | CN1CCN2c3ncccc3Cc3ccccc3C2C1 (stereo not drawn) | 0.445
5 | CCNC(=O)CCCC=CC[C@@H]1[C@H](C=CC(O)CCc2ccccc2)[C@@H](O)C[C@@H]1O (stereo partly drawn) | 0.311
6 | CCN(CCO)CCCOc1ccc2c(Nc3cc(CC(=O)Nc4cccc(F)c4)[nH]n3)ncnc2c1 | 0.316
7 | CN(C)CCN(C)C(=O)c1ccc(NC(=O)Nc2ccc(-c3nc(N4CCOCC4)c4ccn(CC(F)(F)F)c4n3)cc2)cc1 | -3.06
8 | CC(C)C[C@@H](N)[C@H](O)C(=O)N[C@H](C(=O)N[C@H](C(=O)N[C@@H](CC(=O)O)C(=O)O)C(C)C)C(C)C | 0.596
9 | CCC[C@H](N[C@@H](C)C(=O)N1[C@@H]2CCCC[C@H]2C[C@H]1C(=O)O)C(=O)OCC | 0.337
10 | O=C(O)C1=CC(O)C(O)[C@H](O)C1 (stereo partly drawn) | 0.866
11 | COc1ccc(-c2nc3ccc(C4=NNC(=O)CC4C)cc3[nH]2)cc1 (stereo not drawn) | 0.3
12 | COc1cccc(OC)c1-c1cc(C(=O)NC2(C(=O)O)C3CC4CC(C3)CC2C4)nn1-c1ccnc2cc(Cl)ccc12 (stereo not drawn) | 0.441
13 | CCC(=O)N1CCN(c2ccc(-n3c(=O)ccc4cnc5ccc(-c6cnc7ccccc7c6)cc5c43)cc2C(F)(F)F)CC1 | -1.23
